The text below walks through data of PubChem BioAssay (NCI).

Common to all, as to assay: NCI-60 one-dose screen, 48 h (100 = growth as untreated, 0 = no growth, -100 = all killed)
One test has as its system K-562 leukemia. As to conditions: 10 µM unless noted.
The test system of the next test is MALME-3M melanoma. As to conditions: 10 µM unless noted.
A further test has as its system RXF 393 renal. The settings on record: 10 µM unless noted.
Another test relates to SF-295 CNS. As to conditions: 10 µM unless noted.
The next test concerns UACC-257 melanoma. As to conditions: 10 µM unless noted.
A further test deals with HCT-15 colon. As to conditions: 10 µM.
The test system of another test is UACC-62 melanoma. As to conditions: 10 µM unless noted.
Another test concerns LOX IMVI melanoma. The settings on record: 10 µM unless noted.
A further test deals with SK-MEL-2 melanoma. The settings on record: 10 µM unless noted.
A further test deals with TK-10 renal. As to conditions: 10 µM unless noted.
In the next test the test system is A498 renal. As to conditions: 10 µM unless noted.
For a further test, the system named is HL-60(TB) leukemia. As to conditions: 10 µM unless noted.
The subject of a further test is MOLT-4 leukemia. As to conditions: 10 µM.
The test system of the next test is OVCAR-8 ovarian. The settings on record: 10 µM unless noted.
The next test relates to OVCAR-4 ovarian. As to conditions: 10 µM unless noted.
Another test concerns NCI/ADR-RES ovarian. As to conditions: 10 µM unless noted.
For a further test, the system named is BT-549 breast. As to conditions: 10 µM.
In another test the test system is HCC-2998 colon. As to conditions: 10 µM unless noted.
The subject of another test is ACHN renal. The settings on record: 10 µM unless noted.
For the next test, the system named is T-47D breast. The settings on record: 10 µM unless noted.

Each structure is given as a SMILES string. This is part of a sample that, as a whole, favours compounds with a hit. Of some 83,000 tested, about 20% had one in any assay.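 Single-concentration screen, 48 h exposure, 96-well plates. Endpoint: percent growth. Below 10 = active.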 A number with no mark means an inactive call. Activity calls are given as the source filed them.

`Cc1cc(CCl)c(C)cc1CCl`: the growth is 63.8% with K-562 leukemia; 82.9% with MALME-3M melanoma; 93.3% in the test with RXF 393 renal; 25.7% in the test on SF-295 CNS; 62.1% with UACC-257 melanoma; 75.2% with HCT-15 colon. The growth is 60.6% in the test with UACC-62 melanoma; 28% in the test on LOX IMVI melanoma; 70.1% with SK-MEL-2 melanoma; 37.3% in the test with TK-10 renal; 84.6% with A498 renal; 15.3% with HL-60(TB) leukemia. The growth with MOLT-4 leukemia is 29.7%; in the test on OVCAR-8 ovarian, 61.7%; with OVCAR-4 ovarian it was 83.4%; in the test on NCI/ADR-RES ovarian, 62%; with BT-549 breast it was 68.8%; in the test on HCC-2998 colon it was 71.4%.
As to `N#C[Se]CCN1C(=O)C2C(C1=O)[C@H]1C=C[C@@H]2S1` (some centres not stated), the growth was 24.3% in the test with K-562 leukemia; -40.5% (active) with MALME-3M melanoma; -52.2% (active) in the test on RXF 393 renal; -34.8% (active) in the test with SF-295 CNS; 10.9% in the test on UACC-257 melanoma; -4.75% (active) in the test on HCT-15 colon. Also, the growth was 18.9% with UACC-62 melanoma; -46% (active) in the test on LOX IMVI melanoma; 23.4% in the test on SK-MEL-2 melanoma; -65.3% (active) in the test on TK-10 renal; -2.15% (active) in the test with ACHN renal; -48.1% (active) in the test with HL-60(TB) leukemia. The growth with MOLT-4 leukemia is 4.47% (active); in the test on OVCAR-8 ovarian it was -19.3% (active); in the test on OVCAR-4 ovarian, 25.3%; in the test with NCI/ADR-RES ovarian it was -10.7% (active); with T-47D breast, 70.7%; in the test on BT-549 breast, -81% (active). The growth in the test on HCC-2998 colon was 67.4%.
`CC(=O)Nc1ccc(Cc2ccc(NC(C)=O)cc2)cc1`: the growth in the test with K-562 leukemia is 112%; with MALME-3M melanoma, 103%; in the test on RXF 393 renal, 89.4%; in the test with SF-295 CNS, 108%; in the test with UACC-257 melanoma it was 99.1%; in the test on HCT-15 colon, 107%. Further, the growth is 107% in the test with UACC-62 melanoma; 99.8% in the test on LOX IMVI melanoma; 125% with SK-MEL-2 melanoma; 106% in the test with TK-10 renal; 101% with ACHN renal; 129% in the test with A498 renal. The growth was 49.1% in the test with HL-60(TB) leukemia; 76.3% in the test with MOLT-4 leukemia; 95.6% with OVCAR-8 ovarian; 99% in the test with OVCAR-4 ovarian; 95.9% in the test with NCI/ADR-RES ovarian; 103% in the test on T-47D breast. In addition, the growth in the test on BT-549 breast was 117%; with HCC-2998 colon, 116%.
